An excerpt weighted towards active compounds, which were near 6.9% of everything screened.
VDR inhibitor: blocks the human vitamin D receptor; VDR-SRC2-3 peptide fluorescence polarization, 2 h; Potency, µM, hits mostly inhibitors; P11473; actives 0.93% (n = 400,000); AID 504847
Target sequence (P11473 whole entry, looked up): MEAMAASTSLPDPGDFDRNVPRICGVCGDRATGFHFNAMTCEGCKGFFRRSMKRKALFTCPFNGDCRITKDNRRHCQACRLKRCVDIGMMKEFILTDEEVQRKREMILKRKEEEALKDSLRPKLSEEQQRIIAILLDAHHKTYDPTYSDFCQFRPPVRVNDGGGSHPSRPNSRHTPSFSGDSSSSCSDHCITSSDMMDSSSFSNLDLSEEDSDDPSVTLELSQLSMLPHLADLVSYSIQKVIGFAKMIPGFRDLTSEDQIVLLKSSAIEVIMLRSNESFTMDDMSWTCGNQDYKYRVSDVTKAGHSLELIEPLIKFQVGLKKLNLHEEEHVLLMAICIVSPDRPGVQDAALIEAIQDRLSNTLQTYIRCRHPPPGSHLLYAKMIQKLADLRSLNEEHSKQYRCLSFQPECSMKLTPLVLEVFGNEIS
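Two reagent solutions held at 4 deg C in the dark were dispensed, compounds pinned at 23 nl, and the mixture incubated 2 h at room temperature. Read-out: fluorescence polarization of VDR–SRC2-3 peptide binding.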
BAZ2B block: inhibitors of human BAZ2B bromodomain; Q9UIF8; AlphaScreen BAZ2B-H3K14Ac peptide displacement; Potency, µM (titrated, usually from 114 µM), most hits filed as inhibitors; actives 4.4% (n = 360,000); AID 504333; also: nearly all actives have a fitted effect of over 60% in size
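AlphaScreen displacement: compounds (up to 110uM) incubated 30 min at room temperature with a preformed 50 nM BAZ2B/50 nM biotinylated H3K14Ac peptide complex in PBS pH 7.4 with Tween-20. Donor and acceptor beads at 10 ug/mL final added, 20 min light-protected before reading.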
PLK1 PBD block: PLK1 (human) polo-box domain binding inhibition | AID 720504 | Plk1 PBD binding of FITC phosphopeptide, fluorescence polarization | Potency, µM, actives largely listed as inhibitors | actives 2.8% (n = 360,000); also: series mostly up to about 57 µM; nearly all actives have a fitted effect of over 65% in size
HP1b chromo inh: inhibitors of HP1-beta chromodomain binding to methylated histone tails | AlphaScreen HP1-beta / biotin-H3K9me3 peptide binding | P83916 | Potency, µM (top dose mostly 114 µM), most hits filed as inhibitors | actives 0.56% (n = 390,000); also: nearly all actives have a fitted effect of over 70% in size
Target sequence (P83916 whole entry, looked up): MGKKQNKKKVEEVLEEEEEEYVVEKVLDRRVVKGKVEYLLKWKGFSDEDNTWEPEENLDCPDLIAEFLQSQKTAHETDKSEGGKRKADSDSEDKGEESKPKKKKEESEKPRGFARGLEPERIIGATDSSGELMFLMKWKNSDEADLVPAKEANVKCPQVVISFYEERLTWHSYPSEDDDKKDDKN
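AlphaScreen: HP1-beta (50 nM) preformed 30 min with biotin-H3(1-18)K9me3 peptide (50 nM) in PBS pH 7.4, 0.01% Tween-20. Compound added for 30 min at RT, then streptavidin donor/nickel chelate acceptor beads (10 ug/mL) for 30 min.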
JMJD2A Tudor: inhibitors of human JMJD2A Tudor domain. O75164. AlphaScreen JMJD2A-Tudor / H3K4me3 peptide binding. Potency, µM (series often up to 114 µM), usual class: inhibitors. actives 4.4% (n = 390,000). AID 504339; also: nearly all actives have a fitted effect of over 50% in size
L3MBTL1 block: inhibitors of human L3MBTL1 | AlphaScreen L3MBTL1–H3K9me1 peptide binding | Potency, µM (top dose mostly 57.1 µM), hits mostly inhibitors | actives 0.66% (n = 230,000); also: nearly all actives have a fitted effect of over 60% in size
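L3MBTL1 50 nM + b-AHA-H3(1-15)K9me1 75 nM, 30 min RT; compound added, 30 min RT; streptavidin donor/Ni-chelate acceptor beads 10 ug/mL each final, 30 min RT dark; AlphaScreen read.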
Numbers stand for hits; i = inactive; ? = inconclusive; nt = no result shown; [ ] = another dose, or the depositor's remark. Calls follow the shape of the dose curve; as a rule, active = well fitted curve in the direction sought with a large enough effect; inconclusive = small, poorly fitted or top-dose-only effect, or another doubt; inactive = no such curve, though single readings can be large; an effect the other way counts as inactive or inconclusive.

SMILES	VDR inhibitor	BAZ2B block	PLK1 PBD block	HP1b chromo inh	JMJD2A Tudor	L3MBTL1 block
COc1ccc(S(=O)(=O)NNC(N)=S)cc1	i	nt	i	i	8.9µM	i
N=C1/C(=C/c2ccc(-c3cccc(C(=O)O)c3)o2)C(=O)N=C2SC(CC(=O)N3CCOCC3)=NN12	i	25µM	30µM	?	20µM	nt
CC(C)(C)c1nnc2sc(SCC(=O)N3CCc4ccccc43)nn2c1=O	i	i	27µM	i	?	i
Cc1nn(C(=O)c2ccc(Cl)cc2)c(C)c1S(=O)(=O)N1CCOCC1	i	i	nt	i	i	nt
CC(=O)Sc1nc(-c2ccccc2)[nH]c1S(=O)(=O)c1ccc(C)cc1	?	?	2.99µM	?	12.6µM	i
N/C(COc1cc(Cl)cc(Cl)c1)=N\O	i	i	i	i	i	i
Cc1ccc(-n2[nH]c(C)c(C=Nc3cc(C)ccn3)c2=O)cc1	i	i	i	i	i	i
CCOC(=O)c1cnc(-c2ccccc2O)nc1Cl	i	?	i	i	17.8µM	nt
COc1ccccc1CNC(=O)CCn1nc(C)c2c(C)n(-c3ccccc3)nc2c1=O	i	i	nt	i	i	nt
C/C(=N\NC(=O)c1cccc(N/N=C(\C)c2ccccc2)c1)c1ccccc1	?	i	i	i	i	i
COCCn1cnc2c1-c1ccc(OC)c(c1)OC/C=C\COc1cccc-2c1	i	nt	nt	i	?	nt
O=C(NC(C(=O)c1ccccc1)n1c(=O)cc[nH]c1=S)c1ccccc1 (stereo not drawn)	i	i	27µM	i	?	i
O=C(NCc1ccco1)c1cc([N+](=O)[O-])ccc1N1CCOCC1	i	79µM	i	i	i	i
O=C(NC(=S)Nc1ccc(N2CCOCC2)cc1)c1cccc(Cl)c1	i	17.8µM	i	?	?	i
COC(=O)C(CC(=O)c1ccc(Br)cc1)n1nc(C)cc1C (stereo not drawn)	?	?	i	i	i	i
O=C1NC(=O)/C(=C\c2ccsc2)N1	i	i	?	i	32µM	nt
O=C(CN1C(=O)C2(SCC(=O)N2c2cccc(Cl)c2)c2ccccc21)NCCc1ccccc1 (stereo not drawn)	i	i	nt	i	i	nt
CCOC(=O)c1sc(=S)n(-c2ccccc2OC)c1N	i	?	21.2µM	?	?	i
N#CC(C(=O)Nc1ccccc1)=C1Nc2ccccc2N1	i	i	i	i	i	nt
COc1cccc(C2Nc3cc(Cl)c(S(N)(=O)=O)cc3S(=O)(=O)N2)c1 (stereo not drawn)	i	i	?	i	50µM	nt
COc1cccc(/C=C2/C(=O)NN(c3ccc(F)cc3)C2=O)c1	45µM	i	5.3µM	i	i	nt
CCOC(=O)c1sc2ccccc2c1S(=O)(=O)NCc1ccccc1OC	i	i	nt	i	i	nt
CCOC(=O)c1cnc(-n2[nH]c(C)c(Cc3ccccc3)c2=O)[nH]c1=O	i	2µM	i	i	7.94µM	2.82µM
O=C(CCn1cnc(-c2ccccc2)c1-c1ccccc1)N/N=C/c1ccccc1O	i	?	?	?	25µM	i
CN(CCOC(=O)c1cccc(Br)c1)C(C)(C)C	i	i	i	i	i	nt
SMILES	VDR inhibitor	BAZ2B block	PLK1 PBD block	HP1b chromo inh	JMJD2A Tudor	L3MBTL1 block
COc1cccc(NC(=S)N(CCCN2CCCC2)Cc2cccn2Cc2ccc(Cl)cc2)c1	i	i	i	?	45µM	nt
CCN(C(=O)CN1CCCc2ccccc21)c1c(N)n(Cc2ccccc2)c(=O)[nH]c1=O	nt	i	nt	nt	nt	nt
N[C@@H](Cc1cc(I)c(Oc2ccc(O)cc2)c(I)c1)C(=O)O	i	nt	nt	nt	nt	nt
CCN(CC)CCC(c1ccc(N(C)C)cc1)c1c(OC)cc(OC)c2c(C)cc(=O)oc12 (stereo not drawn)	i	nt	nt	?	35µM	nt
Cc1cc(C(=O)N/N=C/c2c(C)n(C)c3ccccc23)n[nH]1	i	i	i	i	i	i
CCc1ccc(Oc2nnnn2-c2ccc(C(N)=O)cc2)cc1	i	i	i	i	i	i
CCOCCCNC(=S)N1CCN(c2nc(-c3ccccc3)cs2)CC1	i	50µM	i	i	?	i
Cc1cc(C)c(OCC(=O)N(Cc2ccc(N(C)C)cc2)CC2CCCO2)c(C)c1 (stereo not drawn)	i	28.2µM	nt	?	39.8µM	nt
CCN(C(=O)CN1CCN(C)CC1)c1cccc2ccccc12	i	32µM	i	?	1.8µM	i
Cc1cc(C)cc(NC(=O)Nc2cnccn2)c1	i	i	i	i	i	nt
COc1ccc(CCNC(=O)c2nc(SCc3ccc(F)cc3)ncc2Cl)cc1OC	i	i	nt	i	i	nt
Cc1ccc(C)c(Nc2nc3c(S(=O)(=O)c4ccc(Br)cc4)nnn3c3ccsc23)c1	i	50µM	nt	i	56µM	nt
CCCCCC(=O)OCCc1c(C)nc2nc[nH]n2c1=O	i	i	i	i	i[11.4 µM]	nt
COc1ccc2c(c1OC)C(=O)OC2CC(=O)c1ccc(O)cc1 (stereo not drawn)	i	i	i	i	i	i
CN(C)CCCN=Cc1c(O)n(Cc2ccc3c(c2)OCO3)c(=O)c2ccccc12	nt	?	nt	nt	nt	i
CC1CCCN(S(=O)(=O)c2ccc3[nH]c4c(c3c2)CCCC4)C1 (stereo not drawn)	i	25µM	?	?	?	nt
Cc1ccc(C2=Nc3ccccc3N(CC(=O)Nc3ccccc3F)C(=O)C2)cc1C	i	i	nt	i	i	nt
O=C(OCCNC(=O)c1ccc2ccccc2n1)c1ccc(F)cc1	i	i	i	i	i	i
CCOc1cccc(OCCOCCN(C)C)c1	i	?	i	?	22.4µM	i
Cn1c(SCc2n[nH]c(=S)n2-c2ccccc2)nnc1-c1ccccc1	i	i	i	i	17.8µM	i
CSc1[nH]c(=O)c(C(=O)O)cc1C#N	i	50.1µM	i	i	i	nt
CCc1c(C)nc(N2CCN(c3ccc(Cl)cc3)CC2)[nH]c1=O	?	i	23.8µM	i	i	i
CC1CCN(c2ccccc2NC(=S)NC(=O)c2cccs2)CC1	i	35.5µM	i	?	?	i
Cc1c(N/N=C(\C#N)C(=O)c2ccccc2)c(=O)n(-c2ccccc2)n1C	i	32µM	i	i	56µM	?
